Shown are actives, neighbours in structure and some others; about 2.7% of the full set was active somewhere.
MPTP inh = mitochondrial permeability transition pore inhibitors, primary screen, biochemical, isolated mouse mitochondria, absorbance; inhibition, % at 10 µM; 360,000 tested, 1.4% active; Ca2+ swelling absorbance, 30 min;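 active = inhibition of 50% or more, scaled per plate between neutral and stimulator controls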;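 also: 0% = DMSO wells given calcium and 100% = 1 mM EGTA wells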
CendR NRP1 mod = modulators of CendR peptide binding to NRP-1, primary screen, biochemical, fluorescence polarization, uHTS; Neuropilin-1 (Homo sapiens), O14786; FAM-RPARPAR peptide binding to NRP-1; inhibition, % at 25 µM; 360,000 tested, 0.85% active; AID 602438, 2012;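 active = inhibition or corrected inhibition above about 18%, plus a signal ratio from 0.5 to 1.5, limit read from the data, passing the limit was not always enough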
Target sequence (O14786 whole entry, looked up): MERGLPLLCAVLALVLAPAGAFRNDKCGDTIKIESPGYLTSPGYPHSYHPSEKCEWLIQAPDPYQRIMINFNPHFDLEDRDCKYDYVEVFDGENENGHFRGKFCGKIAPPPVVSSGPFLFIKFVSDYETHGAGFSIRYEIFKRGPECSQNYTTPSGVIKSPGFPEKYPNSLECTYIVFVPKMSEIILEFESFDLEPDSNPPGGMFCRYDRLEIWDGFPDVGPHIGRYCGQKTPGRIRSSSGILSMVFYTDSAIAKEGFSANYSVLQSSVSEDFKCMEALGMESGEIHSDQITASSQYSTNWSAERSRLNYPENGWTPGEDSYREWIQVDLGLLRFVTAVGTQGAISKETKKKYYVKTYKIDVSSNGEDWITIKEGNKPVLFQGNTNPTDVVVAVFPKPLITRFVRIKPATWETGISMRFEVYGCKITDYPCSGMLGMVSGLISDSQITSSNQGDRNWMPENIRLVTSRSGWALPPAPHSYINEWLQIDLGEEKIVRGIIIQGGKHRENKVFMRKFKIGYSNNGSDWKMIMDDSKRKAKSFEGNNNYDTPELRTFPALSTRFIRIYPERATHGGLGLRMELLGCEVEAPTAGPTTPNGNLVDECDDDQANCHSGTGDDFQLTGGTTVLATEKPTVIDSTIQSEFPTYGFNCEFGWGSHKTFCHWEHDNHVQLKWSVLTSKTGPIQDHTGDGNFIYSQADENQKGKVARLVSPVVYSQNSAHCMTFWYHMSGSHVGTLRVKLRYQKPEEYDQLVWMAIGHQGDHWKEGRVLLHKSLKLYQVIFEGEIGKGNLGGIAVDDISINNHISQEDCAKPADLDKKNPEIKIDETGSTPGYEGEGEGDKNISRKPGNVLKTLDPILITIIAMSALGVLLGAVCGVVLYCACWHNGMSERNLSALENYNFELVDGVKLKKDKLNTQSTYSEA
F508del corr = F508del CFTR correction, initial screen, CFBE line, single point; AID 720511, 2013; CFBE cells, YFP halide quenching; stimulated with forskolin plus potentiator P3; % fluorescence drop versus neutral controls; activity (quench increase), % at 7.58 µM; 350,000 tested, 0.36% active;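 active = mean added fluorescence quench of at least 8% versus neutral control, with both replicates also reaching 8%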;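 also: cells transiently co-express mutant CFTR-F508del with the halide-sensitive YFP; corrector assay measuring rescue of mutant channel to the surface after 24 h compound exposure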
ATG4B inhibitor = ATG4B protease inhibitors, primary screen, biochemical, fluorescence, uHTS; Cysteine protease ATG4B (Homo sapiens), Q9Y4P1; ATG4B cleavage of LC3-PLA2, NBD-HPC fluorescence, 1 h; inhibition, % at 8.33 µM; 340,000 tested, 0.51% active; in the data active = inhibition above about 40%
SKN-1 block = suppressors of acrylamide-induced Pgst-4::GFP reporter in worms, primary screen, SKN-1 inhibitor project, whole organism, uHTS, GFP/RFP fluorescence ratio, strain VP596; C. elegans VP596 Pgst-4::GFP/RFP ratio, 24 h; inhibition, % at 21.8 µM; 360,000 tested, 0.49% active;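 active = interference check ratio from 0.5 to 1.5 plus GFP to RFP signal ratio inhibition reaching or exceeding a fixed threshold, cut at about 30% in these data, passing the limit was not always enough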
Rh123 counter = fluorescence retest of MPTP screen hits in isolated mitochondria, single concentration. shares compounds with MPTP inh. membrane potential, Rhodamine 123 fluorescence. inhibition, % at 10 µM. 5,000 tested, 78% active. AID 624504, 2012; in the data active = inhibition above about 22%;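 also: 0% = DMSO vehicle and 100% = positive control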
MPTP abs DR = mitochondrial permeability transition pore inhibitors, dose response, biochemical, absorbance, uHTS hits. 780 tested, 58% active. AID 651561, 2012. shares compounds with MPTP inh. isolated mitochondria swelling. IC50, µM; in the data active = IC50 below about 20 µM
MPTP counter DR = fluorescent counter-screen in isolated mitochondria, dose response, counter-screen for MPTP inhibitor project, biochemical, fluorescence, uHTS hits; shares compounds with MPTP inh; isolated mitochondria counterscreen, fluorescence read-out; IC50, µM; 780 tested, 49% active; AID 651564, 2012; in the data active = IC50 below about 80 µM
The depositor's hits bear a star.

Results for Cc1oc2cc([N+](=O)[O-])c(O)c([N+](=O)[O-])c2c1C(=O)c1ccc(Cl)cc1 ?
MPTP inh: 76.1*; CendR NRP1 mod: 8.2; F508del corr: -0.9; ATG4B inhibitor: 10.2; SKN-1 block: 6.6; Rh123 counter: 58.5*

What do the screens show for `CCc1ccccc1NC(=O)C1C(c2ccccc2)C1(Cl)Cl` (stereo not given)?
MPTP inh: 50.7*; CendR NRP1 mod: 3.3; ATG4B inhibitor: 9.8; SKN-1 block: 1.8; Rh123 counter: 76.1*

Results for COc1cc2c(cc1O)C(c1cccs1)N(Cc1sc3ccccc3c1Cl)CC2 (stereo not given) ?
F508del corr: -1.3

What do the screens show for `Cc1ccc(NC(=S)NNC(=S)Nc2ccc(C)cc2)cc1`?
MPTP inh: 49.6; CendR NRP1 mod: 8.5; F508del corr: -0.5; ATG4B inhibitor: -2.8; SKN-1 block: -7.7

How did O=[N+]([O-])c1ccc(N/N=C/c2sc(N3CCOCC3)nc2-c2ccccc2)c(S(=O)(=O)Nc2ccc(Cl)cc2)c1 do in these assays?
MPTP inh: 86.5*; CendR NRP1 mod: -55.8; F508del corr: -1.7; ATG4B inhibitor: 12.9; SKN-1 block: 11.3; Rh123 counter: 76.0*

What do the screens show for `C[C@@H]1CCCCO[C@@H](CN(C)S(=O)(=O)c2ccccc2)[C@@H](C)CN([C@H](C)CO)C(=O)c2cc(NC(=O)c3ccccc3)ccc2O1`?
F508del corr: 0.8

How did CN(c1ccccc1)S(=O)(=O)c1cccc(C(=O)NNC(=O)c2ccccc2)c1 do in these assays?
MPTP inh: 55.5*; CendR NRP1 mod: 8.1; F508del corr: -0.2; ATG4B inhibitor: 1.0; SKN-1 block: 2.2; Rh123 counter: 37.9*

What do the screens show for `COCC(=O)N1C[C@@H]2[C@H](c3ccccc31)[C@@H](CO)N2Cc1ccccc1Cl`?
F508del corr: -1.8

Results for Cc1nc2ccc(NS(=O)(=O)c3ccc4c(c3)OCCO4)cc2s1 ?
MPTP inh: 96.3*; CendR NRP1 mod: 22.1; ATG4B inhibitor: -7.1; SKN-1 block: -9.7; Rh123 counter: 97.4*

Results for CN(C)C(=O)C[C@@H]1CC[C@@H](NC(=O)NC2CCCC2)[C@H](CO)O1 ?
F508del corr: -1.7

Results for CC[n+]1c(/C=C2\Sc3ccccc3N2C)ccc2cccc(C)c21 ?
MPTP inh: 106.5*; CendR NRP1 mod: -77.2; F508del corr: 18.0*; ATG4B inhibitor: 16.2; SKN-1 block: 63.5; Rh123 counter: 100.3*

What do the screens show for `Cc1ccc(NC(=S)/N=C(\N)Nc2nc(C)c3cc(C)ccc3n2)c(C)c1`?
MPTP inh: 0.8; CendR NRP1 mod: -1.8; ATG4B inhibitor: -8.6; SKN-1 block: -0.9

What do the screens show for `Cc1ccc(SCc2nc3ccccc3n2CC(=O)Nc2ccc(Cl)cc2)cc1`?
MPTP inh: 86.8*; CendR NRP1 mod: 11.0; ATG4B inhibitor: -4.1; SKN-1 block: -10.7; Rh123 counter: 86.8*

How did N#C/C(=C\c1cc(Cl)cc(Cl)c1O)C(=O)NC1CCCCC1 do in these assays?
MPTP inh: 60.8*; CendR NRP1 mod: -18.4; F508del corr: -4.5; ATG4B inhibitor: 21.8; SKN-1 block: 1.5; Rh123 counter: 67.5*

Results for COc1ccc(CC(NC(C)=O)C(=O)N2CCN(C(=O)Nc3ccc(Cl)cc3)CC2)cc1OC (stereo not given) ?
MPTP inh: 55.2*; CendR NRP1 mod: -9.6; ATG4B inhibitor: -9.8; SKN-1 block: -0.5; Rh123 counter: 72.6*

How did Clc1ccccc1-c1nc(-c2ccccc2)n[nH]1 do in these assays?
MPTP inh: 2.6; CendR NRP1 mod: -16.0; ATG4B inhibitor: -1.8; SKN-1 block: 0.6

Results for Cc1ccc(S(=O)(=O)Nc2ccc3c(c2)OCCO3)cc1 ?
MPTP inh: 1.0; CendR NRP1 mod: -9.8; F508del corr: 1.0; ATG4B inhibitor: 0.7; SKN-1 block: -3.1

What do the screens show for `C=CCN1C(=O)c2n[nH]c(COC)c2C1c1ccc(F)cc1` (stereo not given)?
F508del corr: 0.6

What do the screens show for `COCCCn1c(SCC(N)=O)nnc1-c1ccccc1`?
MPTP inh: -0.2; CendR NRP1 mod: -12.0; ATG4B inhibitor: -7.3; SKN-1 block: 5.5

Results for C[C@H](CO)N1C[C@H](C)[C@@H](CN(C)Cc2ccc(C(=O)Nc3ccccc3N)cc2)Oc2ccc(NC(=O)NC3CCCCC3)cc2CC1=O ?
F508del corr: -0.3

Results for O=C(O)C1CCCCC1C(=O)N1CC=C(c2ccccc2)CC1 (stereo not given) ?
MPTP inh: 73.9*; CendR NRP1 mod: 0.0; ATG4B inhibitor: -11.1; SKN-1 block: -21.1; Rh123 counter: 10.9; MPTP abs DR: >100; MPTP counter DR: >80

What do the screens show for `CCNC(=O)C(=O)N/N=C/c1cc([N+](=O)[O-])ccc1O`?
MPTP inh: -22.3; CendR NRP1 mod: 1.0; ATG4B inhibitor: -11.1; SKN-1 block: 6.6

How did CCSC1=N/C(=C\c2ccc(C(=O)O)cc2)C(=O)S1 do in these assays?
MPTP inh: -2.4; CendR NRP1 mod: -18.7; ATG4B inhibitor: -4.8; SKN-1 block: 9.3

What do the screens show for `COc1ccccc1/C=C/C(=O)c1cc(Br)ccc1OC(=O)c1ccco1`?
MPTP inh: 57.0*; CendR NRP1 mod: 16.0; ATG4B inhibitor: 3.2; SKN-1 block: 7.5; Rh123 counter: -9.4

How did Cc1cc(C)c(C#N)c(SCC(=O)c2cc(C)n(CCc3ccccc3)c2C)n1 do in these assays?
MPTP inh: 1.0; CendR NRP1 mod: -4.3; ATG4B inhibitor: -3.0; SKN-1 block: 0.2

What do the screens show for `Cc1ccc(NC(=S)Nc2ccc(OC(F)F)c(Cl)c2)cc1Cl`?
MPTP inh: 94.7*; CendR NRP1 mod: -5.5; ATG4B inhibitor: 7.9; SKN-1 block: -2.1; Rh123 counter: 91.7*

What do the screens show for `Fc1ccccc1CNc1ccc(Cl)cc1`?
MPTP inh: 3.0; CendR NRP1 mod: 2.3; F508del corr: -0.3; ATG4B inhibitor: 33.9; SKN-1 block: 1.1

How did CCOc1ccc(OCc2cccc(C(=O)Nc3ccc(CN4CCCCC4)cc3)c2)cc1 do in these assays?
MPTP inh: 87.4*; CendR NRP1 mod: -3.5; ATG4B inhibitor: -2.5; SKN-1 block: 5.1; Rh123 counter: -11.9; MPTP abs DR: 2.37*; MPTP counter DR: 43*

How did CCc1ccc(/C(C)=N\Nc2ccc([N+](=O)[O-])cc2)cc1 do in these assays?
MPTP inh: 58.3*; CendR NRP1 mod: -30.8; ATG4B inhibitor: -11.6; SKN-1 block: 12.7; Rh123 counter: 50.7*

Screens from PubChem.
